# Test results as given in ChEMBL document CHEMBL1961873, “Compounds: GSK PKIS; Assays: Nanosyn kinase panel” (2012).
# What was measured:
# [1] = target: Tyrosine-protein kinase receptor UFO (Homo sapiens) (UniProt P30530); settings: at 1 µM
# [2] = target: Tyrosine-protein kinase Blk (Homo sapiens) (UniProt P51451); settings: at 0.1 µM
# [3] = target: Tyrosine-protein kinase Blk (Homo sapiens) (UniProt P51451); settings: at 1 µM
# [4] = target: T1, Cytoplasmic tyrosine-protein kinase BMX (Homo sapiens) (UniProt P51813); settings: at 0.1 µM
# T1 sequence (whole entry): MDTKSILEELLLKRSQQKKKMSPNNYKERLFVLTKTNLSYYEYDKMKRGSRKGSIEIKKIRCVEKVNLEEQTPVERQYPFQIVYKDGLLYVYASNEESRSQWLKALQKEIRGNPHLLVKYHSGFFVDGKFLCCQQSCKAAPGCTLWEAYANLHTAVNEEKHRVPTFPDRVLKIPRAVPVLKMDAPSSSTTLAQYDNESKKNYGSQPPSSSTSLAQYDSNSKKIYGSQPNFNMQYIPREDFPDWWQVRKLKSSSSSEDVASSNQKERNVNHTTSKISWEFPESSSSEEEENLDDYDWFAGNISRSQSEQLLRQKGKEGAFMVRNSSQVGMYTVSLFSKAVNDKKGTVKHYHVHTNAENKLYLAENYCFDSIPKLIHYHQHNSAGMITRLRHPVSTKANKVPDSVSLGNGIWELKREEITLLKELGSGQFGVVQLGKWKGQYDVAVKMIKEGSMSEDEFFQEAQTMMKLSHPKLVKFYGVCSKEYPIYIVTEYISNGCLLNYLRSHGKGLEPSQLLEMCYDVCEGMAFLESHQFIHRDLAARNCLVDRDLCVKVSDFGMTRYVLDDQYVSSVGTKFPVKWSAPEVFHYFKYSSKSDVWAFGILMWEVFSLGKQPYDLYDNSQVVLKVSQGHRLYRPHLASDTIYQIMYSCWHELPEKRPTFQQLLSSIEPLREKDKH
# [5] = target: T1, Cytoplasmic tyrosine-protein kinase BMX (Homo sapiens); settings: at 1 µM
# [6] = target: Protein-tyrosine kinase 6 (Homo sapiens) (UniProt Q13882); settings: at 0.1 µM
# Sequence of Protein-tyrosine kinase 6 (Homo sapiens) (Q13882 whole entry, looked up): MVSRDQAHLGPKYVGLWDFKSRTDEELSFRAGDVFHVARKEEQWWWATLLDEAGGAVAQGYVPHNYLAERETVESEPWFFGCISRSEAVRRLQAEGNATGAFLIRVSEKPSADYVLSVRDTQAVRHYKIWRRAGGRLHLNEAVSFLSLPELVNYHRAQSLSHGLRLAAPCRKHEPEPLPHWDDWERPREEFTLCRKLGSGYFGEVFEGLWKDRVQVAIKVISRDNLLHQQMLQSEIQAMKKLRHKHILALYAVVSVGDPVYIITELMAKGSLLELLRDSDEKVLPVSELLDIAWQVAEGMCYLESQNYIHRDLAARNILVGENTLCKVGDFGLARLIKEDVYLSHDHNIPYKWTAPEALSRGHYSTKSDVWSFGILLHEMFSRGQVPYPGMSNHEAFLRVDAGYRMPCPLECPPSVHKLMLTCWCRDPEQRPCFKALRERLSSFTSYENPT
# [7] = target: Protein-tyrosine kinase 6 (Homo sapiens) (UniProt Q13882); settings: at 1 µM
# [8] = target: Tyrosine-protein kinase BTK (Homo sapiens) (UniProt Q06187); settings: at 0.1 µM
# Sequence of Tyrosine-protein kinase BTK (Homo sapiens) (Q06187 whole entry): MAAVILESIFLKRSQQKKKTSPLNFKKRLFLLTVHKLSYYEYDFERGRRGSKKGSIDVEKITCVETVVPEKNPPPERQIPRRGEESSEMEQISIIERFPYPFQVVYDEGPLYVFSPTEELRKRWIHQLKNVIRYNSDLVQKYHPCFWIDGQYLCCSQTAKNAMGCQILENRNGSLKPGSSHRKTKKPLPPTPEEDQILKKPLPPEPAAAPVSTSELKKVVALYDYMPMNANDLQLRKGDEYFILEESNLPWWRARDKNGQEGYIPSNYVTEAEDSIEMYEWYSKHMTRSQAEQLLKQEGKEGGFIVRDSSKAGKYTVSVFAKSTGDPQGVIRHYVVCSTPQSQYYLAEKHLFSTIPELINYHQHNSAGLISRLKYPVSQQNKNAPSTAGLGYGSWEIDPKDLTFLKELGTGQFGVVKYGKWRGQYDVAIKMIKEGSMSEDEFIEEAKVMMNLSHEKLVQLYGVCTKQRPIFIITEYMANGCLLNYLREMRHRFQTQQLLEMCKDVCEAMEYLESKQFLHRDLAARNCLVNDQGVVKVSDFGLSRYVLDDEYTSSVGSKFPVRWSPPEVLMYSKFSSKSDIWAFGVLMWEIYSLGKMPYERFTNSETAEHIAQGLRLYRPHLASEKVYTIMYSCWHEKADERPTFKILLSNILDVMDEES
# [9] = target: Tyrosine-protein kinase BTK (Homo sapiens) (UniProt Q06187); settings: at 1 µM
# [10] = target: Tyrosine-protein kinase CSK (Homo sapiens) (UniProt P41240); settings: at 0.1 µM;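 note: value given is the averaged percent inhibition of CSK kinase activity, from the GSK PKIS kinase inhibitor set screening panel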
# Sequence of Tyrosine-protein kinase CSK (Homo sapiens) (P41240 2-450 limits assumed): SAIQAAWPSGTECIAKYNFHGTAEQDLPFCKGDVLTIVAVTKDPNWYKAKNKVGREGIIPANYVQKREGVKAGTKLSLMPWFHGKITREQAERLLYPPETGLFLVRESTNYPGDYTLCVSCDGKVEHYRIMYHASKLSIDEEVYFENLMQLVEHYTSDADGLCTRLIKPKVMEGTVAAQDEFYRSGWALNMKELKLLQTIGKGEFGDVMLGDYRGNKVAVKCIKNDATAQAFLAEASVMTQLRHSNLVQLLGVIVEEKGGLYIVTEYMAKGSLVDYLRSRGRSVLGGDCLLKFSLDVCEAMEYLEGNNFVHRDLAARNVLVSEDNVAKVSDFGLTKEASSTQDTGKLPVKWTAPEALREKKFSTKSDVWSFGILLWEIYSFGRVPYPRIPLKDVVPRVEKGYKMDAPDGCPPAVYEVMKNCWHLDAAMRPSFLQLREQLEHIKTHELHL
# Sequence of Tyrosine-protein kinase receptor UFO (Homo sapiens) (P30530 whole entry): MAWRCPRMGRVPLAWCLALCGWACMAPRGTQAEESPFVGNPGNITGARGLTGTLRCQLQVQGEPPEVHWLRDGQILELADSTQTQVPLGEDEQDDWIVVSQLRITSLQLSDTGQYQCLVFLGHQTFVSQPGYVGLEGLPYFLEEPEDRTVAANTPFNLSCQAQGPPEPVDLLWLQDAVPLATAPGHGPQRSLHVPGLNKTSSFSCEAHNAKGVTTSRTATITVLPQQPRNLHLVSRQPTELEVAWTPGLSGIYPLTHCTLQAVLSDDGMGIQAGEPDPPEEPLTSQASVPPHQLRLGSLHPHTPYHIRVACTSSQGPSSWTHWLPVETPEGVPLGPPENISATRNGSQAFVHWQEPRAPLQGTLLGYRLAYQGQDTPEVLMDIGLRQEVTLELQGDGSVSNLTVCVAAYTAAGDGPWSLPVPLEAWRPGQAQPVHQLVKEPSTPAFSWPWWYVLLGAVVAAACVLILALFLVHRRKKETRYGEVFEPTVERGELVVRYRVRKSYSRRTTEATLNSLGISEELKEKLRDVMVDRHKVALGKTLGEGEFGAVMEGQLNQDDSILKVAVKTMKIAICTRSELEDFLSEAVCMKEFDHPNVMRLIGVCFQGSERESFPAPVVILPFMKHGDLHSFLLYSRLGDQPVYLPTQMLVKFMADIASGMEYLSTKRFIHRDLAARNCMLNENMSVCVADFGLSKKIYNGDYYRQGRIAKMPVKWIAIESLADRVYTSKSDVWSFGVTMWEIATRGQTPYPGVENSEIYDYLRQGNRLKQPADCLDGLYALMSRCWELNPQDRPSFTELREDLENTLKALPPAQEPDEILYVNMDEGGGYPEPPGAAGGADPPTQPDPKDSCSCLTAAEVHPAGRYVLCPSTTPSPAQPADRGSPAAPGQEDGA
# Sequence of Tyrosine-protein kinase Blk (Homo sapiens) (P51451 2-505 limits assumed): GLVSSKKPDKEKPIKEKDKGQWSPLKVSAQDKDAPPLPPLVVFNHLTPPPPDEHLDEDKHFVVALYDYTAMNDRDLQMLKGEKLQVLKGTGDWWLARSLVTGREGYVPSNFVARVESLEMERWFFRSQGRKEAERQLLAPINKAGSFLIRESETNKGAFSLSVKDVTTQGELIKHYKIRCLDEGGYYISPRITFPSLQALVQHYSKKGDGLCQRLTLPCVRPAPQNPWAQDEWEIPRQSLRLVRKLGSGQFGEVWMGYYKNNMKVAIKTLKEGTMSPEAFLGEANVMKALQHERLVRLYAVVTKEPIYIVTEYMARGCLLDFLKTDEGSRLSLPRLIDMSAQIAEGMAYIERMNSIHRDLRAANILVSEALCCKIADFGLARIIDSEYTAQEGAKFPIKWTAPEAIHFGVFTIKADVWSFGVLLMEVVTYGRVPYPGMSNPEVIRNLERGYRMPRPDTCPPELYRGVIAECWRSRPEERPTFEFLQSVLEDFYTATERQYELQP
SMILES,inhibition [1] [%],inhibition [2] [%],inhibition [3] [%],inhibition [4] [%],inhibition [5] [%],inhibition [6] [%],inhibition [7] [%],inhibition [8] [%],inhibition [9] [%],inhibition [10] [%]
COc1cc(/C=N/Nc2ncnc3[nH]ncc23)ccc1O,-3.87,9.75,59.7,2.08,32.4,5.52,30.3,1.57,7.64,7.17
O=C(O[C@H]1CN[C@H](C#Cc2cc3ncnc(Nc4ccc(Cc5ccccc5)cc4)c3s2)C1)N1CCOCC1,-7.04,5.97,48.5,1.38,4.65,-0.08,18.2,-0.44,1.44,-1.2
CCN(CC)S(=O)(=O)c1ccc(OC)c(Nc2ncc(-c3ccccc3)o2)c1,-0.53,3.51,31.4,-2.19,7.38,-0.82,3.3,2.59,3.38,1.59
Nc1nc(-c2cccc(Cl)c2)c(-c2ccc3ncccc3n2)s1,-8.66,3.51,7.22,2.53,5.31,5.86,10.6,0.83,-0.84,5.57
c1cc(-c2cnn3nc(N4CCOCC4)ccc23)nc(NC2CC2)n1,-5.65,2.34,7.51,0.89,2.31,6.35,7.89,1.63,2.33,10.8
CC(C)COC(=O)c1ccc2c(c1)/C(=C/Nc1ccc(S(N)(=O)=O)cc1)C(=O)N2,13.2,1.11,28.6,0.73,-1.5,-2.24,-2.63,-1.47,-1.1,-2.24
Fc1ccc(-c2nn3ncccc3c2-c2ccnc(Nc3ccc4c(c3)OCCO4)n2)cc1,-5.61,14.4,71.2,15,49.4,17.1,67.8,-1.09,5.26,3.81
CS(=O)(=O)CCNCc1coc(-c2ccc3ncnc(Nc4ccc(OCc5ccccc5)cc4)c3c2)c1,0.06,2.9,11.5,4.64,6.49,-1.1,10.9,-0.04,2.66,0.42
COc1cccc(-c2c[nH]c3c(N/N=C/c4ccncc4)ncnc23)c1,3.21,7.63,57.9,8.13,45.1,2.51,4.81,0.88,2.48,4.78
CN1CCC(n2cnc(-c3ccc(F)cc3)c2-c2ccnc(Nc3ccccc3)n2)CC1,-1.45,2.74,7.18,6.66,5.4,2.56,13.2,-0.86,1.25,5.97
CC(=O)Nc1cccc(C#Cc2cncnc2Nc2ccc(OCc3cccc(F)c3)c(Cl)c2)c1,1.6,2.4,1.37,0.73,4.15,1.35,1.55,2.74,5.12,5.08
CS(=O)(=O)CCNCc1ccc(-c2ccc3ncnc(Nc4ccc(OCc5ccccc5)c(C(F)(F)F)c4)c3c2)o1,-6.09,3.53,4.36,2.52,1.86,3.06,3.52,1.47,1.16,0.54
O=S(=O)(CCNCc1ccc(-c2ccc3ncnc(Nc4ccc(OCc5cccc(F)c5)c(Cl)c4)c3c2)o1)c1ccccc1,-5.93,2.67,6.67,5.7,6.77,6.2,6.15,-0.83,1.59,7.31
CCCN1CCC(c2ccc(Nc3nc(Nc4cc(F)ccc4C(N)=O)c4cc[nH]c4n3)c(OC)c2)CC1,66,3.5,8.52,3.68,6.36,13.5,64.8,-1.53,-1.71,1.38
CCNC(=O)O[C@H]1CN[C@H](C#Cc2cc3ncnc(Nc4ccc(OCc5cccc(F)c5)c(Cl)c4)c3s2)C1,-3.57,2.3,2.43,-0.06,2.73,3.17,5.56,1.15,1.29,5.58
Nc1nc(-c2ccc(F)cc2)c(-c2ccc3ncccc3n2)s1,-3.07,4.2,12.1,-2.65,6.23,7.59,20.6,0.27,0.99,5.94
CCOc1ccc2c(-c3ccnc(Nc4cccc(C(F)(F)F)c4)n3)cnn2n1,-0.78,2.21,3.22,3.34,1.94,-0.32,0.97,0.07,1.18,1.57

SMILES,inhibition [1] [%],inhibition [2] [%],inhibition [3] [%],inhibition [4] [%],inhibition [5] [%],inhibition [6] [%],inhibition [7] [%],inhibition [8] [%],inhibition [9] [%],inhibition [10] [%]
COc1ccc(-c2cc3c(N)ncnc3o2)cc1,2.96,0.55,4.67,-2.47,2.73,0.01,2.82,-0.13,-0.38,-1.51
COc1ccc(-c2cc(-c3c[nH]nc3-c3ccccn3)ccn2)cc1,-5.64,4.09,3.9,-1.41,5.27,6.49,7.25,2.09,1.28,7.77
COc1cccc(-n2ncc3c(N/N=C/c4ccc(F)cc4)ncnc32)c1,-3.79,4.91,18.2,-0.31,13,4.36,5.54,1.48,1.13,3.3
[O-][S+]1CCN(Cc2ccc(-c3ccc4ncnc(Nc5ccc(OCc6cccc(F)c6)c(Cl)c5)c4c3)o2)CC1,-4.13,1.74,7.66,7.13,7.73,4.81,7.3,-0.42,0.99,6.74
Fc1ccc(-c2nn3ccccc3c2-c2ccncc2)cc1,0.78,0.92,2.66,-1.75,1.42,-1.18,7.58,-2.02,-1.29,-0.04
CC(=O)NCc1cccc(C#Cc2cncnc2Nc2ccc(OCc3cccc(F)c3)c(Cl)c2)c1,0.14,-0.03,0.29,2.32,0.07,0.12,3.96,-1.42,-0.78,-0.86
COc1ccc2c(-c3ccnc(Nc4cccc(OC(F)(F)F)c4)n3)cnn2n1,-4.65,3.16,4.41,0.75,8.05,7.26,7.21,1.66,2.02,8.18
COc1ccc(-c2oc3ncnc(N)c3c2-c2ccc(NC(=O)Nc3cc(C(F)(F)F)ccc3F)cc2)cc1,82.1,5.14,41.2,8.1,59.5,3.11,25.4,1.43,13.3,10.9
Cc1ccc2c(-c3ccnc(Nc4ccccc4)n3)c(-c3ccc(F)cc3)nn2n1,-3.51,6.22,49,3.36,42.7,15.2,63.4,2.84,6.06,3.99
CN1CCC(n2cnc(-c3ccc(F)cc3)c2-c2ccnc(N)n2)CC1,0.24,1.67,6.71,3.52,4.58,3.49,8.09,0.47,0.93,7.73
Clc1ccc(-c2nn3ncccc3c2-c2ccnc(Nc3ccccc3)n2)cc1,-0.77,3.97,15,-0.61,13.9,7.5,40.2,0.8,2.63,0.47
NS(=O)(=O)c1ccc(Nc2ncc(-c3ccccc3)o2)cc1,-3.58,2.41,4.76,0.13,5.05,4.11,4.41,0,1.06,6.51
CCn1c(-c2nonc2N)nc2c(C#CC(C)(C)O)ncc(OC3CCNCC3)c21,-4.23,2.38,3.31,3.84,7.52,1.28,1.62,0.17,0.56,3.49
CNC(=O)c1cccc(C#Cc2cncnc2Nc2ccc(OCc3cccc(F)c3)c(Cl)c2)c1,-0.81,1.53,1.17,-1.48,1.31,-0.91,2.87,2.52,-0.29,1.96
N#Cc1c(NC(=O)c2ccc(F)cc2)sc2c1CCCC2,-1.26,0.68,1.75,1.31,0.33,-0.11,-2,-1.3,-0.45,1.81
CNC(=O)c1cc(-c2ccc(F)cc2)cc(-c2ccc(S(=O)(=O)N3CCCC3)cc2)c1N,-4.04,2.16,2.11,2.06,2.39,1.87,1.57,-1.58,-0.59,-0.99
O=C(Nc1n[nH]c2cc(-c3ccc(F)cc3)ccc12)C1CC1,-2.92,1.55,7.03,0.57,5.89,3.22,2.76,-1.4,-0.88,3.39
